In PubChem BioAssay (NCI):
This is part of a sample that, as a whole, favours compounds with a hit. Of some 83,000 tested, about 20% had one in any assay.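 Growth was measured after 48 h exposure to one concentration of compound in 96-well plates. Values under 10 count as active.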 Unmarked numbers belong to inactive results. Activity calls are given as the source filed them.

Tests used:
Test in all cases: NCI-60 one-dose screen, 48 h (100 = growth as untreated, 0 = no growth, -100 = all killed)
Settings in all cases: 10 µM unless noted
NCI-H23 lung = test system: NCI-H23 lung
NCI-H226 lung = test system: NCI-H226 lung
NCI-H322M lung = test system: NCI-H322M lung
HOP-62 NSCLC = test system: HOP-62 NSCLC
NCI-H460 lung = test system: NCI-H460 lung
HOP-92 NSCLC = test system: HOP-92 NSCLC
786-0 renal = test system: 786-0 renal
COLO 205 colon = test system: COLO 205 colon
DU-145 prostate = test system: DU-145 prostate
K-562 leukemia = test system: K-562 leukemia
MALME-3M melanoma = test system: MALME-3M melanoma
MDA-MB-231 breast = test system: MDA-MB-231 breast
RXF 393 renal = test system: RXF 393 renal
SF-268 CNS = test system: SF-268 CNS
SF-295 CNS = test system: SF-295 CNS
SF-539 CNS = test system: SF-539 CNS
M14 melanoma = test system: M14 melanoma
A549/ATCC NSCLC = test system: A549/ATCC NSCLC
UACC-257 melanoma = test system: UACC-257 melanoma

SMILES	growth (NCI-H23 lung)	growth (NCI-H226 lung)	growth (NCI-H322M lung)	growth (HOP-62 NSCLC)	growth (NCI-H460 lung)	growth (HOP-92 NSCLC)	growth (786-0 renal)	growth (COLO 205 colon)	growth (DU-145 prostate)	growth (K-562 leukemia)	growth (MALME-3M melanoma)	growth (MDA-MB-231 breast)	growth (RXF 393 renal)	growth (SF-268 CNS)	growth (SF-295 CNS)	growth (SF-539 CNS)	growth (M14 melanoma)	growth (A549/ATCC NSCLC)	growth (UACC-257 melanoma)
CCN(CC)CCCCCCCCNc1c2ccc(Cl)cc2nc2ccc(OC)cc12	-43.8% (active)	-21.4% (active)	-39.2% (active)	-67.8% (active)	-51.6% (active)	-75.9% (active)	-88.8% (active)	-84.6% (active)	-66.6% (active)	-39.3% (active)	-65.6% (active)	-72.2% (active)	-92.8% (active)	-73.2% (active)	-76% (active)	-82% (active)	-82.4% (active)		
COc1cc(OC)cc(-c2ccc(-c3ccc(C(=N)N)s3)s2)c1	-75.7% (active)	-65.3% (active)	-86.7% (active)	-88.1% (active)	-71.6% (active)	-71% (active)	-80.4% (active)	-78.1% (active)	-74.2% (active)	-35.7% (active)	-73.8% (active)	-80.5% (active)	-73.9% (active)	-76.5% (active)	-78.5% (active)	-92.2% (active)	-88.2% (active)		
ClC1=NC(Cl)C(Cl)=N/C1=N\c1ncn[nH]1 (stereo unspecified)	62.8%	106%	89.2%	39.3%	73.3%	-60% (active)	81.2%	-76.4% (active)	-78.9% (active)	-48% (active)	-64.3% (active)	72.7%	-64.6% (active)	33.8%	101%	67.5%	39.2%		
O=P(O)(O)C(O)(Cc1cccnc1)P(=O)(O)O	93.1%	111%	107%	94.3%	111%	114%	108%				113%	94.1%	101%	104%	111%	101%	99.6%	98.8%	99.4%
COc1ccc(-c2ccc(-c3ccc(C(=N)N)s3)s2)cc1	-70.3% (active)	-50.9% (active)	-93.4% (active)	-81.6% (active)	-64.2% (active)	-64.2% (active)	-64.4% (active)	-89.2% (active)	-95.5% (active)	-21.5% (active)	-61.4% (active)	-79.9% (active)	-57.5% (active)	-61.3% (active)	-77.6% (active)	-75.5% (active)	-55.1% (active)		
Cc1nn(-c2ccccc2)c2nc3c(nc12)C1=NCCN1C(c1ccc(Cl)cc1)N3 (stereo unspecified)	92.8%	86.2%	77.4%	87.7%	82.9%	30.2%	76.6%	-82.9% (active)	89.9%	5.26% (active)	7.76% (active)	66.8%	70%	84.9%	94.6%	95.1%		88.9%	
COC(=O)[C@H](Cc1cn(C)cn1)NC(=O)[C@H](CC(C)C)NC(=O)Nc1cc(C(F)(F)F)cc(C(F)(F)F)c1	-84.5% [100 µM] (active)	-54.7% [100 µM] (active)	-97.8% [100 µM] (active)	-100% [100 µM] (active)	-59.8% [100 µM] (active)	-98.2% [100 µM] (active)	-94.9% [100 µM] (active)	-84.4% [100 µM] (active)	-100% [100 µM] (active)	-65.4% [100 µM] (active)	-93.5% [100 µM] (active)	-94% [100 µM] (active)	-89.3% [100 µM] (active)	-92.8% [100 µM] (active)	-96.5% [100 µM] (active)		-95.2% [100 µM] (active)		
COc1ccc(/C=N/NC(N)=S)c(OC)n1	108%	85.7%	104%	116%	106%	113%	104%	111%	113%	89.5%	103%	110%	94.4%	109%	106%	100%	104%		
O=C1c2cccc3cccc(c23)C(=O)N1CCCCCCCCCCN1C(=O)c2cccc3cccc(c23)C1=O	112%	96.4%	111%	104%	102%	108%	109%	119%	123%	103%	113%	108%	96.6%	100%	95.3%	102%	119%		
